# Values joined by “and” are separate entries in the source; they are usually repeats but may differ in a detail not shown here. Equal entries are not always repeated. This is part of a sample that, as a whole, favours compounds with a hit. Of some 83,000 tested, about 20% had one in any assay.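 How to read the values: 0–100, growth inhibition (40 = 60% inhibited); 0, no net growth; -100 to 0, cell death (-40 = 40% of starting cells died; -100 = all dead).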 Active and inactive are the calls of the source. The calls were made as follows: active = growth percent below 10; inactive = the rest.
# Assays:
# Test in all cases: NCI-60 one-dose screen, 48 h (100 = growth as untreated, 0 = no growth, -100 = all killed)
# NCI-H23 lung = test system: NCI-H23 lung
# NCI-H226 lung = test system: NCI-H226 lung
# NCI-H322M lung = test system: NCI-H322M lung
# HOP-62 NSCLC = test system: HOP-62 NSCLC
# HOP-92 NSCLC = test system: HOP-92 NSCLC
# NCI-H522 lung = test system: NCI-H522 lung
# A549/ATCC NSCLC = test system: A549/ATCC NSCLC
# 786-0 renal = test system: 786-0 renal
# COLO 205 colon = test system: COLO 205 colon
# NCI-H460 lung = test system: NCI-H460 lung
structure (smiles),measurement,setting,value
CC#C[C@]1(O)CC[C@H]2[C@@H]3CCC4=CC(=O)CCC4=C3[C@@H](c3ccc4c(c3)OCO4)C[C@@]21C,growth,NCI-H23 lung; 10 µM,82.8% (inactive)
same,growth,NCI-H23 lung; 100 µM,-8.63% (active)
same,growth,NCI-H226 lung; 10 µM,85.2% (inactive)
same,growth,NCI-H226 lung; 100 µM,-21.7% (active)
same,growth,NCI-H322M lung; 10 µM,90% (inactive)
same,growth,NCI-H322M lung; 100 µM,7.01% (active)
same,growth,HOP-62 NSCLC; 10 µM,81.3% (inactive)
same,growth,HOP-62 NSCLC; 100 µM,-15.3% (active)
same,growth,HOP-92 NSCLC; 10 µM,66.1% (inactive)
same,growth,HOP-92 NSCLC; 100 µM,-33.2% (active)
same,growth,NCI-H522 lung; 10 µM,62.4% (inactive)
same,growth,NCI-H522 lung; 100 µM,-37.9% (active)
same,growth,A549/ATCC NSCLC; 10 µM,66.7% (inactive)
same,growth,A549/ATCC NSCLC; 100 µM,-19.7% (active)
same,growth,786-0 renal; 10 µM,69.5% (inactive)
same,growth,786-0 renal; 100 µM,-30.5% (active)
same,growth,COLO 205 colon; 10 µM unless noted,101% (inactive)
Cc1cc(N=Nc2ccc(C)c(N=Nc3cc(C)c(N)cc3N)c2)c(N)cc1N,growth,NCI-H23 lung; 10 µM unless noted,89.5% (inactive) and 78.4% (inactive)
same,growth,NCI-H226 lung; 10 µM unless noted,87.5% (inactive) and 95.3% (inactive)
same,growth,NCI-H322M lung; 10 µM unless noted,92% (inactive) and 91% (inactive)
same,growth,HOP-62 NSCLC; 10 µM unless noted,60.6% (inactive) and 80.8% (inactive)
same,growth,NCI-H460 lung; 10 µM unless noted,97.4% (inactive) and 93.2% (inactive)
same,growth,HOP-92 NSCLC; 10 µM unless noted,66.2% (inactive)
same,growth,NCI-H522 lung; 10 µM unless noted,89.9% (inactive) and 54.9% (inactive)
same,growth,A549/ATCC NSCLC; 10 µM unless noted,95.2% (inactive) and 81% (inactive)
same,growth,786-0 renal; 10 µM unless noted,94.5% (inactive) and 102% (inactive)
same,growth,COLO 205 colon; 10 µM unless noted,92.5% (inactive) and 81.2% (inactive)
O=C1NC(=O)C2(CCc3ccccc32)N1 (configuration not stated),growth,NCI-H23 lung; 10 µM unless noted,108% (inactive) and 89.4% (inactive)
same,growth,NCI-H226 lung; 10 µM unless noted,101% (inactive) and 92.9% (inactive)
same,growth,NCI-H322M lung; 10 µM unless noted,98.8% (inactive) and 106% (inactive)
same,growth,HOP-62 NSCLC; 10 µM unless noted,105% (inactive) and 88.3% (inactive)
same,growth,NCI-H460 lung; 10 µM unless noted,98.3% (inactive) and 116% (inactive)
same,growth,HOP-92 NSCLC; 10 µM unless noted,174% (inactive)
same,growth,NCI-H522 lung; 10 µM unless noted,98.6% (inactive) and 80.6% (inactive)
same,growth,A549/ATCC NSCLC; 10 µM unless noted,97.4% (inactive) and 91.4% (inactive)
same,growth,786-0 renal; 10 µM unless noted,115% (inactive) and 94.7% (inactive)
same,growth,COLO 205 colon; 10 µM unless noted,97.4% (inactive) and 108% (inactive)
O=C(O)c1sccc1O,growth,NCI-H23 lung; 10 µM,80.1% (inactive)
same,growth,NCI-H23 lung; 100 µM,37.2% (inactive)
same,growth,NCI-H226 lung; 10 µM,89.2% (inactive)
same,growth,NCI-H226 lung; 100 µM,74.1% (inactive)
same,growth,NCI-H322M lung; 10 µM,87.5% (inactive)
same,growth,NCI-H322M lung; 100 µM,50.9% (inactive)
same,growth,HOP-62 NSCLC; 10 µM,102% (inactive)
same,growth,HOP-62 NSCLC; 100 µM,34.1% (inactive)
same,growth,NCI-H460 lung; 10 µM,91.2% (inactive)
same,growth,NCI-H460 lung; 100 µM,30.1% (inactive)
same,growth,HOP-92 NSCLC; 10 µM,66.9% (inactive)
same,growth,HOP-92 NSCLC; 100 µM,26.9% (inactive)
same,growth,NCI-H522 lung; 10 µM,64.5% (inactive)
same,growth,NCI-H522 lung; 100 µM,-32.6% (active)
same,growth,A549/ATCC NSCLC; 10 µM,82.5% (inactive)
same,growth,A549/ATCC NSCLC; 100 µM,38.8% (inactive)
same,growth,786-0 renal; 10 µM,99.1% (inactive)
same,growth,786-0 renal; 100 µM,47.6% (inactive)
same,growth,COLO 205 colon; 10 µM,111% (inactive)
same,growth,COLO 205 colon; 100 µM,84.6% (inactive)
O=C(N/N=C/c1cccc2ccccc12)C1CC1,growth,NCI-H23 lung; 10 µM unless noted,104% (inactive) and 89.3% (inactive)
same,growth,NCI-H226 lung; 10 µM unless noted,104% (inactive) and 92.2% (inactive)
same,growth,NCI-H322M lung; 10 µM unless noted,98.1% (inactive) and 101% (inactive)
same,growth,HOP-62 NSCLC; 10 µM unless noted,104% (inactive) and 116% (inactive)
same,growth,NCI-H460 lung; 10 µM unless noted,113% (inactive) and 104% (inactive)
same,growth,HOP-92 NSCLC; 10 µM unless noted,97.8% (inactive) and 95.1% (inactive)
same,growth,NCI-H522 lung; 10 µM unless noted,98.8% (inactive) and 103% (inactive)
same,growth,A549/ATCC NSCLC; 10 µM unless noted,100% (inactive) and 89.2% (inactive)
same,growth,786-0 renal; 10 µM unless noted,99.9% (inactive) and 99% (inactive)
same,growth,COLO 205 colon; 10 µM unless noted,112% (inactive) and 117% (inactive)
CN1CCN(C2CCN(C(=O)Nc3cc(Oc4ccc(NC(=O)C5(C(=O)Nc6ccc(F)cc6)CC5)c(F)c4)ccn3)CC2)CC1,growth,NCI-H23 lung; 10 µM unless noted,-44.6% (active) and 73.4% (inactive)
same,growth,NCI-H226 lung; 10 µM unless noted,-4.95% (active) and 76.4% (inactive)
same,growth,NCI-H322M lung; 10 µM unless noted,-27.6% (active) and 94% (inactive)
same,growth,HOP-62 NSCLC; 10 µM unless noted,-68.7% (active) and 110% (inactive)
same,growth,NCI-H460 lung; 10 µM unless noted,-50.4% (active) and 77.2% (inactive)
same,growth,HOP-92 NSCLC; 10 µM unless noted,-43.2% (active) and 68.1% (inactive)
same,growth,NCI-H522 lung; 10 µM unless noted,-66.2% (active) and 80.8% (inactive)
same,growth,A549/ATCC NSCLC; 10 µM unless noted,-13.9% (active) and 90.3% (inactive)
same,growth,786-0 renal; 10 µM unless noted,-72.9% (active) and 110% (inactive)
same,growth,COLO 205 colon; 10 µM unless noted,-78.3% (active) and 85.6% (inactive)
C#CCN(C)Cc1ccccc1,growth,NCI-H23 lung; 10 µM unless noted,106% (inactive) and 104% (inactive)
same,growth,NCI-H226 lung; 10 µM unless noted,91.6% (inactive) and 95.2% (inactive)
same,growth,NCI-H322M lung; 10 µM unless noted,99.3% (inactive) and 450% (inactive)
same,growth,HOP-62 NSCLC; 10 µM unless noted,93.5% (inactive) and 89.6% (inactive)
same,growth,NCI-H460 lung; 10 µM unless noted,110% (inactive) and 104% (inactive)
same,growth,HOP-92 NSCLC; 10 µM unless noted,100% (inactive)
same,growth,NCI-H522 lung; 10 µM unless noted,100% (inactive) and 92.5% (inactive)
same,growth,A549/ATCC NSCLC; 10 µM unless noted,102% (inactive) and 101% (inactive)
same,growth,786-0 renal; 10 µM unless noted,95.5% (inactive) and 70.4% (inactive)
same,growth,COLO 205 colon; 10 µM unless noted,108% (inactive) and 122% (inactive)
